# Test results as given in PubChem BioAssay AID463254 (National Center for Advancing Translational Sciences (NCATS), 2010).
# About 40 (0.01%) of roughly 330,000 compounds were called active. Where a call stands in place of a potency, no number is given. Only a selection was taken, and actives are over-represented in it overall. Values without a mark were called inactive. The call rests on the fitted dose curve; in most records, active means well fitted inhibition curve with a large enough effect; inconclusive means small, poorly fitted or top-dose-only effect, or effect the other way; inactive means flat fitted curve, though single readings scatter.
# Molecular target: Ubiquitin carboxyl-terminal hydrolase 2 (Homo sapiens) (UniProt O75604)
# Assay: qHTS Assay for Inhibitors of Ubiquitin-specific Protease USP2a Using CHOP2 as the Reporter
# Settings: USP2 core, Ub-CHOP2 coupled fluorogenic reporter, 485/531; series mostly up to 38.3 µM
# Excerpt: NIH Molecular Libraries Screening Centers Network [MLSCN] NIH Chemical Genomics Center [NCGC] MLSCN Grant: XO1-MH079852-01 PI Name: Nicholson, Ben. Progenra Inc, Malvern, PA NCGC Assay Overview: Homeostasis of cellular proteins is maintained through a combination of synthesis and degradation. The pathway that accounts for the majority of protein degradation is the ubiquitin-proteasomal pathway. Ubiquitin (Ub) is highly conserved in all cells and the generation of a multi-Ub chain typically targets proteins for degradation by the proteasome. However, ubiquitination is highly reversible and dynamic. Deubiquitination, the reverse process, is catalyzed through the action of enzymes referred to as isopeptidases or deubiquitinating enzymes (DUBs). This group of enzymes is collectively responsible for maintaining adequate pools of free ubiquitin and regulating the ubiquitination status of cellular proteins. The class of DUBs referred to as the ubiquitin-specific proteases (USP) family functions endoproteolytically to cleave Ub chains from a wide range of protein substrates. USP2a deubiquitinates fatty acid synthase (FASN) which has recently been identified as an emerging oncology target. To identify inhibitors of USP2a a cell-free assay was employed. […] The reporter enzyme chosen is an enterokinase called CHOP2, which is activated when the Ub is cleaved by USP2. The free and now activated reporter can subsequently act on its reporter substrate. Thus, this coupled assay gives a fluorescent read-out at excitation/emission wavelengths of 485/531. The assay was developed by Progenra, Inc. and has been licensed for sale by LifeSensors, Inc. as Ub-CHOP2-Reporter-Kit (#PR1101).
# NCGC Assay Protocol Summary: The assay buffer, prepared fresh at the day of the assay, contains 20mM Tris-HCl pH 8.0, 2mM CaCl2, 2mM beta-Mercaptoethanol, 0.05% CHAPS. 3ul of 20nM (10nM final) USP2 core, which is stored on ice, is dispensed into a medium-binding black solid Kalypsys 1,536 well plate using the Kalypsys dispenser. The assay plate is then pinned with 23nL compound with the Kalypsys pintool in columns 5-48. The controls are pinned as follows: column 1 two-fold dilutions of 2M NEM in duplicate; column 2 2M NEM (final concentration 38.2mM); column 3&4 DMSO. The assay plate is incubated at RT for 30min. Subsequently, 1.5uL of 100nM (25nM final) Ub-CHOP2 and 1.5uL of 100nM (25nM final) Reporter Substrate (both stored on ice and protected from light) were dispensed into the plate using the Kalypsys dispenser. Plates were read after 60min RT incubation on a ViewLux (Perkin Elmer) plate reader using the following wavelengths Ex 485nm /Em 531nm. Data were normalized to the to AC100 inhibition (NEM). Concentration-response curves were fitted to the normalized data and the concentration-response curves were then classified based on curve quality (r2), response magnitude and degree of measured activity. The time zero reading was used to flag fluorescence artifacts. Keywords: ubiquitination, deubiquitination, proteases, profluorescent, MLSMR, MLPCN, NIH Roadmap, qHTS, NCGC
# Potency means the concentration at half of the fitted maximal effect.
# Chain of Ubiquitin carboxyl-terminal hydrolase 2 (Homo sapiens) (O75604 whole entry, looked up): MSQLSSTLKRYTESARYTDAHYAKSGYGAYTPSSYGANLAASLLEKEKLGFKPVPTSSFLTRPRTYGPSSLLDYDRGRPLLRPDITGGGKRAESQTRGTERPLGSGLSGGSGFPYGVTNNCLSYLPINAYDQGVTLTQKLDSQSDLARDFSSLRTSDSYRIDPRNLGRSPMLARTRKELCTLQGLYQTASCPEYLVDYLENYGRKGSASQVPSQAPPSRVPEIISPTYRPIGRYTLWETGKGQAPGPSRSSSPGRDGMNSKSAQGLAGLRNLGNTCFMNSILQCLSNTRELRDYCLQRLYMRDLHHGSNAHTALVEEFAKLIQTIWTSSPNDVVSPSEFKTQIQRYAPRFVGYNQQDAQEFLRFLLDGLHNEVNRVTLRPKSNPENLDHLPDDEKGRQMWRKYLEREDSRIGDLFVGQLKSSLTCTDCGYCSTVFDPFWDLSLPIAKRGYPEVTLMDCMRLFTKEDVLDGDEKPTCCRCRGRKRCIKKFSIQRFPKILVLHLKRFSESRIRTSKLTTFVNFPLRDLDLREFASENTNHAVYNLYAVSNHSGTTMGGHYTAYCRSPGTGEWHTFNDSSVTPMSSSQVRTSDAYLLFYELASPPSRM
Compound,"activity change, negative = inhibition",Potency
C#CCOCCOCCOCCNc1nc(N2CCN(C(=O)C([C@@H](C)O)n3cc([C@@H](N)CCCCN)nn3)CC2)nc(N2CCN(C(=O)[C@H](CCCCN)n3cc(CN)nn3)CC2)n1 (some centres not stated),inactive,
Cc1nc(NC2=NC(C(=O)Nc3ccc(Cl)cc3)CC(=O)N2)nc2ccccc12 (configuration not stated),inactive,
Cc1c(C)c(C)c(S(=O)(=O)NCCc2ccccn2)c(C)c1C,inactive,
CCOC(=O)c1c(CNCc2ccccc2F)c2sc(C)cc2n1C,inactive,
CSC1=NCCN1C(=O)c1ccc(S(=O)(=O)N2CCOCC2)cc1,inactive,
CCCCCN(C(=O)CCC(=O)OCC(=O)NCc1ccc(OC)cc1)c1c(N)n(CCCC)c(=O)[nH]c1=O,inactive,
COc1ccccc1CNC(=O)CCCNS(=O)(=O)c1cccc2nsnc12,inactive,
Cc1ccc(C)c(CSc2nc(-c3ccco3)nc3c2c(=O)n(C)c(=O)n3C)c1,inactive,
Cc1cc(N2CCN(c3ccc(F)cc3)CC2)n2ncnc2n1,inactive,
CCOC(=O)c1sc(NC(=O)CSc2nc3c(c(=O)n2-c2ccccc2)SCC3)c(C(=O)OCC)c1C,inactive,
COc1cccc(CNC(=O)COc2cc(O)c3c(c2)OC(C)(C)CC3=O)c1,inactive,
Cc1ccc(CN2CCN(Cc3ccccc3-c3ccco3)CC2CCO)o1 (configuration not stated),inactive,
CCC(C)c1ccc(NC(=S)NCc2ccccn2)cc1 (configuration not stated),inactive,
C=CCn1cc(Cl)cc(C(=O)Nc2ccccc2)c1=O,inactive,
CN(C)/C=C(/C(=O)c1ccc(Cl)cc1)S(=O)(=O)c1ccccc1,inactive,
Cc1ccc(NC(=O)N2CCC(O)(c3cccnc3)CC2)cc1,inactive,
COc1ccc(/C=C/C(=O)c2ccc(NS(=O)(=O)c3ccc(C)cc3)cc2)cc1O,inactive,
CN(CCO)c1ccc(/C=N/Nc2nncc3ccccc23)cc1,inactive,
CC(=O)N[C@@H](C)C(=O)N1CCC(n2nccc2NC(=O)CCCc2ccccc2)CC1,inactive,
C[C@@]12C(=O)N(c3cccc(Br)c3)C(=O)N1[C@H](c1ccc(Cl)cc1)[C@@H]1C(=O)N(C3CCCCC3)C(=O)[C@@H]12,inactive,
COC(=O)c1ccc(COc2ccc(/C=C/C(=O)c3ccc(OC)c(CSCC(=O)O)c3)cc2OC)cc1,,10 µM (active)
COc1cccc(-c2nnc(NC(=O)c3ccc(S(=O)(=O)N(CC(C)C)CC(C)C)cc3)o2)c1,inactive,
CC(C)C(C)(C#N)NC(=O)CSc1nncn1-c1ccccc1 (configuration not stated),inactive,
CCCCN(CCCC)CCCNC(=O)CN1C(=O)COc2ccc(S(=O)(=O)N3CCC(C)CC3)cc21,inactive,
COc1cc(OC)cc(C(=O)N[C@H](C(=O)OCC(=O)NC(C)c2ccccc2)C(C)C)c1 (some centres not stated),inactive,

Compound,"activity change, negative = inhibition",Potency
Cc1ccc(NC2=C(Cl)C(=O)OC2OC(=O)c2ccccc2C)cc1 (configuration not stated),inactive,
O=C(CC1SC(=Nc2ccccc2)N(Cc2ccccn2)C1=O)Nc1cccc(Cl)c1 (configuration not stated),inactive,
COc1ccc(CS(=O)/C(Cl)=C(/Cl)C(=O)Nc2ccc(OC)nc2)cc1 (configuration not stated),inactive,
COc1ccc(NC(=O)CN2C(=O)C(c3ccccc3)=NC23CCCCCC3)cc1OC,inactive,
C/C(=N\NC(=O)NC1CCCCC1)c1ccc(OC(F)F)cc1OC(F)F,inactive,
COc1ccc(-c2[nH]ncc2CN(Cc2nccn2C)C(C)C)cc1F,inactive,
Cc1ccc(S(=O)(=O)CC(=O)Nc2sc(C)c(C)c2C(N)=O)cc1,inactive,
CC(C)c1ccc(-c2noc(C3CCCN(S(C)(=O)=O)C3)n2)cc1 (configuration not stated),inactive,
CCOC(=O)N1CCN(S(=O)(=O)c2ccc3c(c2)C(C)C(=O)N3)CC1 (configuration not stated),inactive,
CCn1c(SC(C)C(=O)Nc2ccc(N3CCOCC3)cc2)nnc1-c1ccco1 (configuration not stated),inactive,
CC(C)OC(=O)C(C#N)c1nc2ccccc2nc1N1CCN(Cc2ccc3c(c2)OCO3)CC1 (configuration not stated),inactive,
CCCCCCCCn1c2c(c(=N)c3c1CCC3)CCCC2,inactive,
CCOc1ncccc1C(=O)NNC(=O)c1cccc(S(=O)(=O)Nc2ccccc2OC)c1,inactive,
COC(=O)c1cccc([N+](=O)[O-])c1CS(=O)(=O)c1ccc(C)cc1,inactive,
COc1ccc(-c2nc3cc(C)ccn3c2NC2CCCCC2)cc1SC1CCCCC1,inactive,
Cc1cccc(NC(=O)N(Cc2cc3cc(C)cc(C)c3[nH]c2=O)CC2COCCO2)c1 (configuration not stated),inactive,
COc1ccc(OC)c(-n2cc3c(=O)n(C)c(=O)n(C)c3c2)c1,inactive,
CC1O[C@H](OC2C(COC3OC(CO)C(O)[C@H](O)C3O)OC(OC3CC[C@]4(C)C(CC[C@@]5(C)[C@@H]4C=C[C@]46OC[C@@]7(CCC(C)(C)C[C@H]74)C(O)C[C@@]56C)C3(C)C)C(O)C2O)C(O)C(O)C1O (some centres not stated),inactive,
Cc1cc(C)c(S(=O)(=O)N2CCOCC2)cc1C,inactive,
Cn1nnnc1NCc1ccc(Cl)c(Cl)c1,inactive,
COc1ccc2c3c(c(=O)oc2c1)C1O[C@](CCCCN2C(=O)c4ccccc4C2=O)(Cc2c1ccc1ccccc21)O3,0.0315% [at 7.66 µM],
Cc1cc(NC(=O)CN2CCCCC2C)nc2c1c(=O)oc1ccccc12 (configuration not stated),inactive,
Cc1nc2nc(COc3ccccc3)[nH]n2c(=O)c1C,inactive,
Cc1ccc(O)c(/C=N/NC(=O)COc2ccc3c(C)cc(=O)oc3c2)c1,inactive,
Cc1c([N+](=O)[O-])c(N)nn1C,inactive,

Compound,"activity change, negative = inhibition",Potency
Cc1ccc(C(=O)Nc2nnc(C3=COCCO3)o2)cc1C,inactive,
COc1ccc(Cl)cc1N(CC(=O)N1CCCCC1)S(C)(=O)=O,inactive,
CCNC(=O)c1sccc1-n1cccc1,inactive,
CCCN(CC(=O)NC(=O)NC1CCCCC1)CC(=O)Nc1cc(Cl)ccc1Cl,inactive,
CCN(CC)C(=O)CSc1nnc(-c2ccc(S(=O)(=O)NCc3ccccc3Cl)cc2)o1,inactive,
C=CC[n+]1c(-c2ccc(C)cc2)csc1NNC(=O)Nc1ccccc1,inactive,
COc1ccc2c(c1OC)C(=O)c1ccccc1C2=O,inactive,
Cc1ccc(C(=O)N/C(=C/c2ccco2)C(=O)NCCc2c[nH]c3ccccc23)cc1C,inactive,
Cc1cc2c(c(=O)n1Cc1ccccc1)C1O[C@](CCCCN3C(=O)c4ccccc4C3=O)(Cc3ccccc31)O2,-1.2% [at 7.66 µM],
O=C1OC2(CCCCC2)CC2=C1C1O[C@](c3ccsc3)(Cc3ccccc31)O2,-1.62% [at 7.66 µM],
COC(=O)c1ccccc1Oc1c(F)c(F)nc(N2CCOCC2)c1F,inactive,
COc1cccc(/C=C(/CC(=O)Nc2ccc(N3CCOCC3)cc2)c2nc3ccccc3s2)c1,inactive,
Cc1ccc(-n2c(SCC(=O)N3CCC(C(=O)O)CC3)nc3ccccc3c2=O)cc1C,inactive,
O=[N+]([O-])c1cc([N+](=O)[O-])c2cccnc2c1O,inactive,
CC(=O)O[C@H]1CC[C@@]2(C)[C@@H](CC[C@@H]3[C@@H]2CC[C@]2(C)[C@@H](C(C)(C)O)C[C@@H]32)C1,inactive,
CCCCN=C(N)/C(C(=O)OCC)=C(\O)c1ccc(OC)cc1,inactive,
Cc1ccc(C2NC(C(=O)O)CS2)cc1 (configuration not stated),inactive,
Cc1ccc(C2(C(F)(F)F)N=C3Sc4cc(C)cc(C)c4N3C(=O)N2)cc1 (configuration not stated),inactive,
O=S(=O)(NC1CCN(S(=O)(=O)c2ccc3c(c2)OCCO3)CC1)c1c(F)cccc1F,inactive,
CCCOc1ccc(C(=O)C(CCC(CNCC)C(=O)c2ccc(OCCC)cc2)CNCC)cc1 (configuration not stated),inactive,
O=C(CCl)Nc1ccc(Sc2ccc(NC(=O)CCl)cc2)cc1,inactive,
CCn1cc(C(=O)NCc2ccc(OC)cc2OC)c(=O)c2ccc(C)nc21,inactive,
O=C1C=CC(=O)N1c1ccc(N2CCCCC2)cc1,inactive,
Cc1csc(Nc2ccc(Cl)cc2)[n+]1-c1ccc(Cl)cc1,inactive,
Cc1ccc(NC(=O)CC2C(=O)N(Cc3ccccc3)C(=S)N2NC(=O)c2cccc(F)c2)c(C)c1 (configuration not stated),inactive,

Compound,"activity change, negative = inhibition",Potency
Cc1ccc(CNC(=O)Cn2c(=O)c3sccc3n(Cc3cccc([N+](=O)[O-])c3)c2=O)cc1,inactive,
C#CCOCCOCCOCCNc1nc(N2CCN(C(=O)CCCCCCCCCCNC(=O)[C@H](CCCCN)n3cc(C)nn3)CC2)nc(N2CCN(C(=O)CCCCCCCCCCNC(=O)[C@H](CO)n3cc(CCCSC)nn3)CC2)n1,inactive,
COc1ccc(C(=O)NCC2CCCCC2)cc1S(=O)(=O)N1CCCC1,inactive,
Cc1ccc(N(Cc2cc(=O)[nH]c3ccccc23)C(=O)CCl)cc1,inactive,
CC(C)(CNC(=O)c1cc(=O)[nH]c2ccccc12)N1CCOCC1,inactive,
COc1ccc(C(=O)/C=C/c2ccc(-c3ccccc3)cc2)cc1CSCC(=O)O,inactive,
C=CC(COCc1ccccc1)N(Cc1ccccc1)S(=O)(=O)c1ccccc1Br (configuration not stated),inactive,
CCN(CC(=O)Nc1ccc(NC(C)=O)cc1)C(=O)C1CC(=O)N(Cc2ccc(C)cc2)C1 (configuration not stated),inactive,
COc1ccccc1/C=C/CN1CCC(CO)(Cc2ccccc2)CC1,inactive,
Cc1cccc(OCC(O)CN2CCN(CCN3C(=O)c4cccc5cccc(c45)C3=O)CC2)c1C (configuration not stated),inactive,
CC(C)(C)[Si](OCC[C@@H]1C[C@@]1(C)[C@@H](NP(=O)(c1ccccc1)c1ccccc1)c1ccccc1)(c1ccccc1)c1ccccc1,inactive,
O=[N+]([O-])C(=c1ccc2c(c1)N1C3=C(CCCC3)CC3CCCCC31N=2)[N+](=O)[O-] (configuration not stated),inactive,
CCCCNC(=O)C(C)N(CCN(C)C)C(=O)CCCCCN1C(=O)NC(c2ccc(Cl)cc2)C(C(=O)OCc2ccccc2)=C1C (configuration not stated),inactive,
Cn1c(=O)c2cc(S(=O)(=O)NCCC(=O)Nc3ccc(F)cc3F)ccc2n(C)c1=O,inactive,
CC1(C)CC(=O)c2cc(OCC(=O)NCC3CCCO3)ccc2O1 (configuration not stated),inactive,
O=C(NC(=S)Nc1cccc(-c2ccc(CO)o2)c1)c1cccs1,inactive,
Fc1ccccc1CNC(=S)Nc1ccc(Cl)cc1,inactive,
O=C(c1cccs1)n1nc(NCc2ccccc2)nc1NCc1ccccc1,inactive,
CCOC(=O)C1(CCOc2ccccc2)CCN(Cc2ccc(C#CCCO)cc2)CC1,inactive,
CCC(C)[C@@H](C(=O)N1CCNCC1)n1cc(CCCCN)nn1 (some centres not stated),inactive,
O=C(COC(=O)c1ccc(F)cc1F)Nc1ncccn1,inactive,
CCOC(=O)c1cc(-c2ccc(Cl)s2)nc2c1c(C)nn2C,inactive,
